# Experimental data reported in PubChem BioAssay AID686978 (National Center for Advancing Translational Sciences (NCATS), 2013).
# Hit rate of the full screen: of about 420,000 compounds, about 64,000 (15%) were called active. Roughly 27% stayed inconclusive and do not appear here. Calls follow the shape of the dose curve; as a rule, active = well fitted inhibition curve with a large enough effect; inconclusive = small, poorly fitted or top-dose-only effect; inactive = flat fitted curve, though single readings scatter. Not all results are given here.
# Experiment: qHTS for Inhibitors of human tyrosyl-DNA phosphodiesterase 1 (TDP1): qHTS in cells in absence of CPT; also: nearly all actives have a fitted effect of over 55% in size
# Conditions: DT40 Tdp1-/- hTDP1 cells, no CPT, ATP luminescence, 48 h; activity change, negative = growth inhibition: at 46.2 µM (top of the series)
# Procedure, shortened: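 Growth of hTDP1-complemented DT40 Tdp1-knockout cells is measured by ATP luminescence after at least 48 hr compound exposure at 37 °C, with DMSO substituting for the 20 nM CPT used in the parallel screen.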
# % is scaled to controls: 0 for no effect and ±100 for the full control effect; potency is read from the fitted curve at half-maximal effect.
Structure (SMILES),"activity change, negative = growth inhibition",Potency
Cc1ccc(S(=O)(=O)N2CCCC2CO)cc1 (stereo unspecified),0.298% (inactive),–
CC1(C)O[C@H]2CC(=O)OCC23[C@H]2CC[C@@]4(C)[C@H](c5ccoc5)OC(=O)[C@H]5O[C@]54[C@]2(C)C(=O)C[C@@H]13 (stereo partly specified),-0.653% (inactive),–
O=C(c1ccc2c(c1)N(Cc1ccc(F)cc1)C(=O)c1ccccc1S2(=O)=O)N1CCN(c2ccccn2)CC1,–,18.4 µM (active)
Cc1ccc(S(=O)(=O)N2CCN(S(=O)(=O)N3CCOCC3)CC2)cc1,-13.9% (inactive),–
CCOC(=O)c1c(NC(=O)CSc2nccc(=O)[nH]2)sc(C)c1C,-3.03% (inactive),–
CC1CCN(CCC(=O)Nc2ccccc2)CC1,-1.21% (inactive),–
COc1ccc(C2CC(c3ccc([N+](=O)[O-])cc3)=NN2C(C)=O)cc1 (stereo unspecified),–,14.6 µM (active)
COc1cccc(-c2ccc3c(c2)S(=O)(=O)c2cccc(C(=O)O)c2C3=O)c1OC,3.86% (inactive),–
Cn1c(CC(=O)Nc2ccccc2)nnc1SCC(=O)c1ccccc1,1.42% (inactive),–
Cc1nnc(SC(C(=O)c2ccccc2)c2ccccc2)[nH]c1=O (stereo unspecified),-3.13% (inactive),–
Cc1ccc(NC(=O)CN2CCC(C(N)=O)CC2)cc1[N+](=O)[O-],-11.3% (inactive),–
O=C(CCC1CCCC1)N=C1SC2CS(=O)(=O)CC2N1Cc1ccccc1 (stereo unspecified),1.24% (inactive),–
CCOc1ccc(-c2cc(C(=O)N/N=C/c3ccc(O)cc3)c3ccccc3n2)cc1,–,0.651 µM (active)
CCC(=O)Nc1ccc2c(c1)nc(CCN1CCN(c3ccccn3)CC1)n2C,-5.94% (inactive),–
O=C(Nc1cccc(NC(=O)c2ccccc2[N+](=O)[O-])c1)c1ccccc1Cl,-14.8% (inactive),–
OCCCC1CCCCN1Cc1nc(Cc2ccccc2Cl)no1 (stereo unspecified),10.4% (inactive),–
CCOc1ccc(/C(O)=C2/C(=O)C(=O)N(Cc3cccnc3)C2c2ccc(N(C)C)cc2)c(C)c1 (stereo unspecified),0.155% (inactive),–
Cc1ccccc1N1CC(C(=O)Nc2nnc(SCCC3OCCO3)s2)CC1=O (stereo unspecified),-21.1% (inactive),–
COc1ccc(C2(C)NC(=O)N(CC(=O)c3ccc4c(c3)OCO4)C2=O)cc1 (stereo unspecified),-20.5% (inactive),–
CCOC(=O)Cc1csc(NC(NC(=O)OCC)(C(F)(F)F)C(F)(F)F)n1,-14.5% (inactive),–
O=C(CSC(=S)N1CCOCC1)c1cc(Br)cc(Br)c1O,-13.5% (inactive),–
CCOC(=O)CCNC(=O)N1CCCC(C(=O)c2ccccc2SC)C1 (stereo unspecified),-6.94% (inactive),–

Structure (SMILES),"activity change, negative = growth inhibition",Potency
Cc1occc1C(=O)Nc1cccc(Cn2cccn2)c1,-25.6% (inactive),–
CCCOC(=O)Nc1ccccc1C(N)=O,-26.5% (inactive),–
CCn1c(/C=C/Nc2ccccc2)[n+](CC)c2ccc(C(=O)OCC(F)(F)F)cc21,–,14.6 µM (active)
CC(=O)N1C[C@@H](CO)[C@@H](N(C)C(=O)c2ccco2)C[C@H]1c1ccccc1,-1.14% (inactive),–
COc1ccc(C(CNC(=O)CSc2ccccc2)N2CCOCC2)cc1 (stereo unspecified),-26.7% (inactive),–
COc1cccc(CNC(=O)C2CC(=O)N(C3CCCCCCC3)C2)c1 (stereo unspecified),3.44% (inactive),–
COC(=O)c1sc(NC(=S)NC(=O)c2ccc(C)cc2)nc1C,-26.1% (inactive),–
Cc1nn(CC(=O)Nc2nc3ccccc3s2)c(C)c1[N+](=O)[O-],-13.3% (inactive),–
CCCn1c(=N)n(CC(O)COc2ccccc2OC)c2ccccc21 (stereo unspecified),–,7.31 µM (active)
CCN1CCC2(CC1)N=C(c1ccc(F)cc1)C(=S)N2C(=O)c1ccc(C)cc1,–,5.8 µM (active)
COc1cccc(/C=C2\C=C(c3ccc(C)cc3)OC2=O)c1OC(C)=O,-5.6% (inactive),–
CCC(Oc1ccccc1)C(=O)OCC(=O)Nc1c(C)nn(-c2ccccc2)c1C (stereo unspecified),-13.4% (inactive),–
O=C(Nc1cccc(S(=O)(=O)N2CCCCC2)c1)c1cncc(Br)c1,–,18.4 µM (active)
Cc1cc(C(=O)N2CCN(c3ccccn3)CC2)c(C)o1,–,12.6 µM (active)
COc1ccc(CNC(=O)COC(=O)C2=Cc3ccccc3OC2)cc1,-21.4% (inactive),–
Cc1cc(C)nc(SCC(=O)N(C)C)n1,13.2% (inactive),–
CCc1cccc(C)c1NC(=O)COC(=O)CC1CCCC1,4.08% (inactive),–
C/C=C/C1=C(C(=O)O)N2C(=O)[C@@H](NC(=O)[C@H](N)c3ccc(O)cc3)[C@H]2SC1,-2.02% (inactive),–
COc1ccccc1-c1nnc(SCC(=O)Nc2cc(C)on2)o1,8.42% (inactive),–
COc1ccc(C(CNC(=O)c2cccnc2SC)N2CCOCC2)cc1 (stereo unspecified),-21.2% (inactive),–
Cc1ccc(NC(=O)COC(=O)CCc2nc3ccccc3n2-c2ccccc2)c(C)c1,-3.81% (inactive),–
Cc1cccc(C)c1NC(=O)C(Cl)C(=O)c1ccccc1 (stereo unspecified),–,7.31 µM (active)

Structure (SMILES),"activity change, negative = growth inhibition",Potency
COc1ccc(NC(=O)CCCN2C(=O)CCn3nc(-c4cn(C)c5ccccc45)cc32)cc1OC,–,23.1 µM (active)
COc1ccccc1CNC(=O)CN1CCC(n2cnc3cc(F)ccc32)CC1,-29.6% (inactive),–
COc1ccc(-c2cc(C(=O)NC(C(=O)O)C(C)C)c(C)o2)cc1OC (stereo unspecified),-6.53% (inactive),–
CCN(CC)c1ccc(/C=C/c2c(C)cnc3ccc(C)cc23)cc1,–,20 µM (active)
Cc1c(NC(=O)c2c([N+](=O)[O-])cnn2C)c(=O)n(-c2ccccc2)n1C,5.36% (inactive),–
C[C@@H]1CN(Cc2ccc3c(c2)CN(Cc2ccc(Oc4ncccn4)cc2)CCO3)C[C@H](C)O1,-22.2% (inactive),–
O=S1(=O)C=C(SCCN2CCCC2)c2ccccc21,-17.4% (inactive),–
O=C(CN(C(=O)c1nsc(Cl)c1Cl)c1cccc(F)c1)NC1CCCC1,-10.5% (inactive),–
COC(=O)CSc1snnc1-c1ccc(Cl)c(Cl)c1,1.97% (inactive),–
COc1ccc(CNC(=O)C2CCCC2)cc1,-24% (inactive),–
O=C(/C=C/c1ccc(Cl)cc1)NCCCn1ccnc1,0.819% (inactive),–
Cc1ccc(NC(=O)CCC(=O)N/N=C/c2ccco2)c(C)c1,-0.547% (inactive),–
CN1C(C)(C)CC(NC(=O)CCC(=O)NC2CC(C)(C)N(C)C(C)(C)C2)CC1(C)C,-1.8% (inactive),–
CS(=O)(=O)Nc1ccc(C2=NN(S(C)(=O)=O)C(c3cccs3)C2)cc1 (stereo unspecified),6.29% (inactive),–
Cc1ccsc1C(=O)OCC(=O)NCCc1ccccc1,1.34% (inactive),–
Cc1ccc(S(=O)(=O)NCC(=O)N(CC(=O)NCC2CCCO2)c2cccc(F)c2)cc1 (stereo unspecified),-5.08% (inactive),–
CN(C(=O)COc1nnc(-c2cccs2)c(-c2cccs2)n1)c1ccccc1,–,18.4 µM (active)
CSCCC(Nc1ccc(S(=O)(=O)N2CCOCC2)cc1[N+](=O)[O-])C(=O)OCC(=O)N(C(C)C)C(C)C (stereo unspecified),-4.59% (inactive),–
O=[N+]([O-])c1cccc(/C=N/Nc2ncc(Br)cn2)c1,-9.68% (inactive),–
COc1ccccc1S(=O)(=O)c1c(C)cc(C)[nH]c1=O,3.84% (inactive),–
C#CCNC(=O)C[C@@H]1C[C@@]2(C(=O)OCC)CCCC=C2N(Cc2ccco2)C1=O,-22% (inactive),–
Cc1cc(C)cc(NC(=O)c2cccc(NC(=O)C3C4CC5OC(=O)C3C5C4)c2)c1 (stereo unspecified),0.379% (inactive),–

Structure (SMILES),"activity change, negative = growth inhibition",Potency
CCOC(=O)c1sc(NC(=O)C2CSC3(C)CCC(=O)N23)nc1C (stereo unspecified),-3.05% (inactive),–
COc1ccc2[nH]c3c(C)c4cc[n+](C)cc4c(C)c3c2c1,–,0.259 µM (active)
COCCn1cnnc1SCC(=O)Nc1cccc(S(=O)(=O)N2CCCCC2)c1,-10.9% (inactive),–
COc1ccc(CNC(=O)c2ccc3c(c2)nc2n3CCOC2)c(OC)c1,-1.39% (inactive),–
S=C(NCC1CCCO1)N1CCN(c2ccc(Cl)c(Cl)c2)CC1 (stereo unspecified),–,20.6 µM (active)
COc1ccc2[nH]c3c(c2c1)CCN1C(=O)C(CC(=O)NCCc2ccccn2)C[C@H](C(=O)N2CCOCC2)[C@@]31C (stereo partly specified),-1.15% (inactive),–
COc1ccccc1N1CCN(S(=O)(=O)c2ccc(Cl)cc2)CC1,-14.6% (inactive),–
CSc1ccc(S(=O)(=O)N2CCC(C(=O)NCCc3ccccc3)CC2)cc1,12.2% (inactive),–
CNS(=O)(=O)c1cccc(C(=O)NCC2CCCCC2)c1,20% (inactive),–
CN(Cc1ccccc1)C(=O)C(=O)c1cn(CC(=O)N2CCCC2)c2ccccc12,-19.2% (inactive),–
O=C(O)CCCC(=O)Nc1ccccc1-n1ccnc1,1.45% (inactive),–
CN1CCN(c2cc(=O)n(-c3ccc(Cl)cc3)c(=O)[nH]2)CC1,8.74% (inactive),–
CN1CCN(c2ccc(S(=O)(=O)N3CCCCC3)cc2NC(=O)Cc2ccccc2F)CC1,-28.7% (inactive),–
Cc1ccc(S(=O)(=O)N2CCN=C2SCc2c(F)cccc2Cl)cc1,–,11.6 µM (active)
COc1ccccc1OCCn1c(SCC(N)=O)nc2ccccc21,-6.59% (inactive),–
CCOC(=O)N1CCN(S(=O)(=O)c2ccc(Br)cc2)CC1,2.06% (inactive),–
Cc1c(Cl)c([N+](=O)[O-])nn1Cc1ccc(C(=O)N/N=C\c2cc(Cl)ccc2O)o1,–,4.61 µM (active)
Cn1c(C(=O)O)ccc1S(=O)(=O)N(Cc1ccccc1)Cc1ccccc1,1.26% (inactive),–
COc1ccc(NC(=O)C2CCCN(S(=O)(=O)c3cccc4cccnc34)C2)cc1 (stereo unspecified),-42.5% (inactive),–
Cc1ccc(NC(=O)C2CC(c3ccc(F)cc3)=NO2)cc1 (stereo unspecified),-8.36% (inactive),–
O=C(COc1ccc(S(=O)(=O)N2CCCC2)cc1[N+](=O)[O-])N1CCCCC1,-19.5% (inactive),–
Cn1c(Cc2cccc3ccccc23)nnc1SCC(=O)N1CCN(c2cccc(Cl)c2)CC1,–,23.1 µM (active)

Structure (SMILES),"activity change, negative = growth inhibition",Potency
COc1cccc(NC(=O)N(C)C[C@@H]2Oc3ncc(Br)cc3C(=O)N([C@@H](C)CO)C[C@H]2C)c1,-25.5% (inactive),–
O=C(O)c1ccccc1-c1ccccc1C(=O)Nc1cccc2ccccc12,-2.15% (inactive),–
COCCCn1c(C(=O)NC2CCCCC2)cc2c(=O)n3cccc(C)c3nc21,–,16.4 µM (active)
COc1ccc(OC)c(CNC(=O)C2CCCN(c3nc4ccccc4o3)C2)c1 (stereo unspecified),-18.9% (inactive),–
C=CCNC(=O)c1ccc(C)c(Br)c1,-20.1% (inactive),–
COc1ccc(COC(=O)NC(C(=O)O)c2ccccc2)cc1 (stereo unspecified),-15.9% (inactive),–
Cc1cc(C)c(S(=O)(=O)N2C=CC(C(F)(F)F)=NCC2)c(C)c1,-29.9% (inactive),–
CC(=O)c1cnc(-c2ccccc2)s1,6.21% (inactive),–
O=c1[nH]c(SCc2ccccc2)nnc1-c1ccccc1,-13.7% (inactive),–
COc1ccc(OC)c(-n2c(=S)[nH]c3cc(C(=O)N4CCCCC4)ccc3c2=O)c1,-27.4% (inactive),–
CC(Oc1ccccc1F)C(=O)NN (stereo unspecified),-2.53% (inactive),–
COc1cc(NC(=O)c2[nH]cnc2C(N)=O)cc(C(=O)Nc2cccc(C(F)(F)F)c2)c1,–,18.4 µM (active)
CC1CCN(S(=O)(=O)c2ccc3c(c2)N(CC(=O)NCCc2ccccc2)C(=O)CO3)CC1,–,20.6 µM (active)
Cc1nc2cc(NC(=O)[C@@H]3C[C@@H](Sc4ccccn4)CN3Cc3ccccc3C)ccc2s1,-13.5% (inactive),–
CC(C)C(=O)NC(NC(=S)NC1CCS(=O)(=O)C1)C(Cl)(Cl)Cl (stereo unspecified),-0.69% (inactive),–
CC1CCCCC1NC(=O)c1cn(C)c2ccc(S(=O)(=O)N3CCOCC3)cc2c1=O (stereo unspecified),8.68% (inactive),–
CC(C)c1ccc(/C=C/C(=O)NNC(=O)c2cccnc2)cc1,-19.6% (inactive),–
CC(C)(C)c1ccc(NC(=O)NCc2ccco2)cc1,–,14.6 µM (active)
